# Measured values from PubChem BioAssay (NCATS).
# Calls of active or inactive are those of the source. Calls follow the shape of the dose curve; as a rule, active = well fitted activation curve with a large enough effect; inconclusive = small, poorly fitted or top-dose-only effect; inactive = flat fitted curve, though single readings scatter.
# Assay: Confirmation and Secondary Assay for Modulators of Hemoglobin Beta Chain Splicing at IVS2 705 locus (AID 930);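 also: HeLa cells stably expressing the EGFP-705 splicing reporter; % of control where 0% means no effect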
# Conditions: HeLa EGFP-705 splicing reporter, GFP fluorescence, 48 h; series mostly up to 46.1 µM; activation: at the top concentration
# How it was run: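 Stable HeLa line with EGFP disrupted by mutant beta-globin intron 2 (705). Overnight attachment, then 2 days of compound at 37C, 5% CO2. Signal: peak GFP intensity summed over objects 5-250 µm.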
row,SMILES,activation
1,C[CH2][Hg][S]c1ccccc1C(=O)O,-1.03% (inactive)
2,OC1CCCCC1N1CCC(c2ccccc2)CC1 (stereo unspecified),2.07% (inactive)
3,NC(Cc1ccc(N(CCCl)CCCl)cc1)C(=O)O (stereo unspecified),0.397% (inactive)
4,COc1ccc2c(c1OC)C(=O)OC2C1c2cc3c(cc2CCN1C)OCO3 (stereo unspecified),2.16% (inactive)
5,O=C1CCO1,-1.1% (inactive)
6,CC(N)Cc1ccc(O)cc1 (stereo unspecified),1.49% (inactive)
7,O=[N+]([O-])c1cc(O)c(O)c([N+](=O)[O-])c1,0.452% [at 38.3 µM] (inactive)
8,[Cl-].[Cl-].[Hg+2],-2.22% (inactive)
9,C=CCC1(C(C)CCC)C(=O)N=C(S)NC1=O (stereo unspecified),0.245% [at 38.3 µM] (inactive)
10,COc1ccc2[nH]cc(CCN)c2c1,-0.0152% [at 38.3 µM] (inactive)
11,CCCC(C)C1(CC)C(=O)NC(=O)NC1=O (stereo unspecified),-0.848% (inactive)
12,COc1ccc(OC)c(C(O)C(C)N)c1 (stereo unspecified),-0.0174% (inactive)
13,[N-]=[N+]=CC(=O)OCC(N)C(=O)O (stereo unspecified),0.396% (inactive)
14,ClC1C(Cl)C(Cl)C(Cl)C(Cl)C1Cl (stereo unspecified),0.0028% (inactive)
15,CN1C2CCC1CC(OC(c1ccccc1)c1ccccc1N)C2 (stereo unspecified),0.908% [at 38.3 µM] (inactive)
16,Clc1ccc(Cl)cc1,1.01% [at 38.3 µM] (inactive)
